Assay [1] can be described thus: qHTS profiling for inhibitors of Plasmodium falciparum (3D7) proliferation (AID 743322).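 Also: infected erythrocytes exposed to compound for 72 h before lysis; 100% = DMSO vehicle wells and 0% = 0.29 µM artemisinin.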 The conditions noted are these: P. falciparum 3D7 proliferation; at 28.7 µM (top of the series) unless noted. In a few lines: (§1)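 Parasite DNA was quantified by SYBR Green I fluorescence (ex 485, em 535 nm) after overnight lysis in saponin/Triton buffer at room temperature. Cultures at 0.3% parasitemia and 2.5% hematocrit were first exposed to compound for 72 h at 37 C; signals were normalised to artemisinin (0.29 uM) and vehicle wells.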

A short description of assay [2]: qHTS profiling for inhibitors of Plasmodium falciparum (DD2) proliferation (AID 743323). The conditions noted are these: lower = more inhibition; at 28.7 µM (top of the series) unless noted. In a few lines:
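SYBR Green fluorescence (ex 485, em 535 nm) of lysed cultures gives parasite DNA content; wells normalized to artemisinin (0.29 uM) and DMSO controls. Infected red cells: 0.3% parasitemia, 2.5% hematocrit, 72 h, 37 C.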
A general note: qHTS replaces the single test concentration by a dilution series.

A short description of assay [3]: qHTS profiling for inhibitors of Plasmodium falciparum (HB3) proliferation (AID 743324; active = well fitted curve in the direction sought with a large enough effect; an effect the other way counts as inactive or inconclusive;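 also: 100% = DMSO vehicle wells and 0% = artemisinin-treated control wells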). The following applies: Plasmodium falciparum HB3 blood-stage proliferation; at 28.7 µM (top of the series) unless noted. In a few lines:
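SYBR Green fluorescence (485 ex/535 em) of lysed cultures, incubated overnight at room temperature in the dark, quantifies parasite DNA. Infected erythrocytes at 0.3% parasitemia and 2.5% hematocrit were exposed 72 h; values normalized to DMSO and 0.29 uM artemisinin controls.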

Assay [4] in a line: qHTS profiling of the MIPE4 collection as inhibitors of Plasmodium falciparum (3D7) proliferation (AID 743344).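 Also: scaled between DMSO vehicle wells and 0.29 µM artemisinin as full inhibition.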 The following applies: P. falciparum 3D7 in erythrocytes, SYBR Green DNA fluorescence, 72 h; at 28.5 µM (top of the series) unless noted. In a few lines:
as §1

Assay [5] in a line: qHTS profiling of the MIPE4 collection as inhibitors of Plasmodium falciparum (DD2) proliferation (AID 743345). The following applies: P. falciparum Dd2 in erythrocytes, SYBR Green DNA, 72 h; at 28.5 µM (top of the series) unless noted. In a few lines: as §1
Assay [6] can be described thus: qHTS profiling of the MIPE4 collection as inhibitors of Plasmodium falciparum (DD2) proliferation (Rep 2) (AID 743346). The following applies: P. falciparum Dd2 in erythrocytes, SYBR Green DNA, 72 h; at 28.5 µM (top of the series) unless noted. In a few lines: as §1
The nature of assay [7]: qHTS profiling of the MIPE4 collection as inhibitors of Plasmodium falciparum (HB3) proliferation (AID 743347).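 Also: plate controls were DMSO vehicle wells for no effect and artemisinin wells for full effect.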 The following applies: P. falciparum HB3 in erythrocytes, SYBR Green DNA, 72 h; at 28.5 µM (top of the series) unless noted. In a few lines: as §1
The nature of assay [8]: qHTS Assay for Identifying Gametocytocidal Compounds (AID 743244; active = well fitted curve in the direction sought with a large enough effect; an effect the other way counts as inactive or inconclusive;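 also: % is scaled to controls: 0 for no effect and ±100 for the full control effect; actives lower the fluorescent signal which means gametocytes are killed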). The conditions noted are these: P. falciparum 3D7 stage III-V gametocytes, alamarBlue, 72 h; max response: stronger effect = lower value. In a few lines:
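Viability read-out was resazurin reduction (alamarBlue, 24 h) measured at Ex 525/Em 598 nm. Beforehand, late-stage (III-V) 3D7 P. falciparum gametocytes at 20,000 cells/well were incubated with compound 72 h at 37C under 5% CO2.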

The values that follow come from PubChem BioAssay (NCATS).

Results filed as inconclusive are left out. Calls of active or inactive are those of the source. Unless noted, no rule for the calls is given here.

For the compound `Cc1cccc(-c2nn(C(=S)Nc3ccccc3)cc2-c2ccnc3ccccc23)n1`, in assay [1], the remaining parasite growth % (stronger effect = lower value) turned out to be 91.2%. Moreover, the activity, percent of control in assay [2] turned out to be 87.9%. Also, in assay [3], the remaining proliferation (% of control), lower = more inhibition is 79.6%. For the same compound, the parasite growth, % of DMSO control in assay [4] amounted to 40.4%. Further, in assay [5], the parasite growth remaining, % of DMSO control (lower = more inhibition) is 86.3%. The parasite growth, % of control (lower = inhibition) in assay [6] worked out at 66.8%. The same compound had a growth, % of control in assay [7] of 99.5%.

Regarding `CC(c1cc2ccccc2s1)N(O)C(N)=O` (centres undefined), the max response in assay [8] is 2.55% (inactive). Also, the remaining parasite growth % (stronger effect = lower value) in assay [1] was found to be 101% [at 57.5 µM]. In assay [2], the activity, percent of control was 101% [at 57.5 µM]. The parasite growth, % of DMSO control in assay [4] is 94.1%. In addition, in assay [5], the parasite growth remaining, % of DMSO control (lower = more inhibition) was determined as 98.2%. Besides, in assay [6], the parasite growth, % of control (lower = inhibition) was 140%. Also, the growth, % of control in assay [7] was found to be 101%.

Take `C[C@]12CC[C@H](O)CC1=CC[C@@H]1[C@H]2CC[C@]2(C)C(c3cccnc3)=CC[C@H]12`: the max response in assay [8] is -8.9% (inactive). In assay [1], the remaining parasite growth % (stronger effect = lower value) is -0.476%. Further, the activity, percent of control in assay [2] turned out to be 1.24%. Further, the parasite growth, % of DMSO control in assay [4] amounted to 7.02% [at 9.64 µM]. For the same compound, the parasite growth remaining, % of DMSO control (lower = more inhibition) in assay [5] was found to be 10% [at 9.64 µM]. For the same compound, in assay [6], the parasite growth, % of control (lower = inhibition) stood at 24.8% [at 9.64 µM]. The compound also yielded a growth, % of control in assay [7] of 9.4% [at 9.64 µM].

On to `CCCc1nc2c(C)cc(-c3nc4ccccc4n3C)cc2n1Cc1ccc(-c2ccccc2C(=O)O)cc1`, for which the remaining parasite growth % (stronger effect = lower value) in assay [1] came out at 103%. Besides, the activity, percent of control in assay [2] was 94%. For the same compound, the remaining proliferation (% of control), lower = more inhibition in assay [3] came out at 66.6%. The parasite growth, % of DMSO control in assay [4] stood at 6.42%. Besides, the parasite growth remaining, % of DMSO control (lower = more inhibition) in assay [5] was found to be 16.2%. Besides, in assay [6], the parasite growth, % of control (lower = inhibition) was 21.8%. The growth, % of control in assay [7] stood at 7.75%.

`COCC(=O)NCC=Cc1ccc2ncnc(Nc3ccc(Oc4ccc(C)nc4)c(C)c3)c2c1`: the max response in assay [8] is -4.65% (inactive). For the same compound, the remaining parasite growth % (stronger effect = lower value) in assay [1] is 28.2%. The activity, percent of control in assay [2] is 24.1%. The parasite growth, % of DMSO control in assay [4] was 15.6%. In addition, the parasite growth remaining, % of DMSO control (lower = more inhibition) in assay [5] was found to be 70.2%. For the same compound, the parasite growth, % of control (lower = inhibition) in assay [6] came out at 29.4%. The same compound had a growth, % of control in assay [7] of 9.14%.

On to `CCC(C)(C)C(=O)O[C@H]1C[C@@H](C)C=C2C=C[C@H](C)[C@H](CC[C@@H]3C[C@@H](O)CC(=O)O3)[C@H]21`, for which the max response in assay [8] is 5.81% (inactive). Further, the remaining parasite growth % (stronger effect = lower value) in assay [1] was found to be 116% [at 9.63 µM]. Moreover, the activity, percent of control in assay [2] was 96.4% [at 9.63 µM]. The same compound yielded a parasite growth, % of DMSO control in assay [4] of 6.94%. In addition, the parasite growth remaining, % of DMSO control (lower = more inhibition) in assay [5] worked out at 42%. Moreover, in assay [6], the parasite growth, % of control (lower = inhibition) is 13.8%. In addition, the growth, % of control in assay [7] came out at 3.36%.

With `COc1cc2c(cc1OC)CN(CCc1ccc(NC(=O)c3cccc4c(=O)c5cccc(OC)c5[nH]c34)cc1)CC2`, the remaining parasite growth % (stronger effect = lower value) in assay [1] was -0.733%. The activity, percent of control in assay [2] is 0.466%. Moreover, in assay [4], the parasite growth, % of DMSO control came to 5.92%. The parasite growth remaining, % of DMSO control (lower = more inhibition) in assay [5] came to 7.47%. In addition, the parasite growth, % of control (lower = inhibition) in assay [6] stood at 10%.

For `Cc1c(CN2CCN(C(=O)C(C)C)CC2)sc2c(N3CCOCC3)nc(-c3cnc(N)nc3)nc12`, the remaining parasite growth % (stronger effect = lower value) in assay [1] turned out to be 12.2%. Also, the activity, percent of control in assay [2] was 23.2%. Besides, in assay [4], the parasite growth, % of DMSO control turned out to be 12.5%. In assay [5], the parasite growth remaining, % of DMSO control (lower = more inhibition) stood at 25.7%. Further, the parasite growth, % of control (lower = inhibition) in assay [6] was 14.5%. Besides, in assay [7], the growth, % of control is 4.71%.

Take `O=C(O)[C@@H](c1ccc(OCc2ccc3ccccc3n2)cc1)C1CCCC1`: the max response in assay [8] was 46.8% (inactive). Further, in assay [1], the remaining parasite growth % (stronger effect = lower value) worked out at 114%. For the same compound, in assay [2], the activity, percent of control stood at 96.9%. This compound displayed a parasite growth, % of DMSO control in assay [4] of 90.1%. In assay [5], the parasite growth remaining, % of DMSO control (lower = more inhibition) stood at 102%. Besides, in assay [6], the parasite growth, % of control (lower = inhibition) was 130%. For the same compound, in assay [7], the growth, % of control turned out to be 84.3%.

As for `CCOc1cc(C=C2C(=O)N(c3ccccc3)N=C2C)cc(Cl)c1OCC(=O)OC`, the max response in assay [8] was 28.7% (inactive). In addition, the remaining parasite growth % (stronger effect = lower value) in assay [1] amounted to 88.1%. For the same compound, the activity, percent of control in assay [2] came out at 92.3%. Also, in assay [4], the parasite growth, % of DMSO control turned out to be 102%. Also, the parasite growth remaining, % of DMSO control (lower = more inhibition) in assay [5] was 97.3%. The parasite growth, % of control (lower = inhibition) in assay [6] amounted to 106%. Further, in assay [7], the growth, % of control came out at 98.7%.

Turning to `CS(=O)(=O)Oc1ccc2c(NC(N)=O)c(C(=O)c3ccc(Cl)cc3Cl)oc2c1`, the max response in assay [8] is 25% (inactive). Also, the remaining parasite growth % (stronger effect = lower value) in assay [1] was found to be 75.4%. Also, in assay [2], the activity, percent of control came to 83.2%. For the same compound, in assay [4], the parasite growth, % of DMSO control was determined as 49.8%. Further, the parasite growth remaining, % of DMSO control (lower = more inhibition) in assay [5] worked out at 82.7%. In assay [6], the parasite growth, % of control (lower = inhibition) came to 33.3%. Further, the growth, % of control in assay [7] was 13.6%.
